# Bioassay records as filed in PubChem.
# Shown are actives, neighbours in structure and some others; about 5.6% of the full set was active somewhere.
# PfG6PD inh – PfG6PD (Plasmodium falciparum) enzyme inhibition; PfGluPho enzyme, NADPH resazurin-diaphorase fluorescence; inhibition, % at 20 µM; 0.78% of 350,000 active;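 active means inhibition reaching at least a set limit at 20 µM in the primary screen, cut at about 59% in these data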
# PHOSPHO1 inh – blocks human PHOSPHO1 phosphatase activity; recombinant PHOSPHO1, absorbance phosphatase assay; Q8TCT1; AID 1565; 1.1% of 290,000 active; inhibition, % at 13.3 µM; in the data active means inhibition above about 60%
# Target sequence (Q8TCT1 whole entry, looked up): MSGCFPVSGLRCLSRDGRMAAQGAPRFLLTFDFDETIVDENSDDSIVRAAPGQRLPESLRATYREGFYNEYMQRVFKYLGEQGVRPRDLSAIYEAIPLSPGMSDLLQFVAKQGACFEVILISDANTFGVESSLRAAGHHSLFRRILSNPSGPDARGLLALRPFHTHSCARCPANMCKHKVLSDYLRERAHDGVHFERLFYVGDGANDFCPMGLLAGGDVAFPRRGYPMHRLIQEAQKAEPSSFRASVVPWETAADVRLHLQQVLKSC
# ALR H2O2 inh – human ALR oxidase inhibition via reduced H2O2; AID 485317; inhibition, % (concentration not given with the values); purified ALR, DTT oxidation, H2O2 HRP-luminol luminescence; 3.8% of 290,000 active; P55789;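 active means mean replicate inhibition above about 79%, with every replicate also reaching it, limit read from the data; inconclusive means only one of the two criteria met; inactive means mean below limit and not every replicate reaching it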
# Target sequence (P55789 whole entry, looked up): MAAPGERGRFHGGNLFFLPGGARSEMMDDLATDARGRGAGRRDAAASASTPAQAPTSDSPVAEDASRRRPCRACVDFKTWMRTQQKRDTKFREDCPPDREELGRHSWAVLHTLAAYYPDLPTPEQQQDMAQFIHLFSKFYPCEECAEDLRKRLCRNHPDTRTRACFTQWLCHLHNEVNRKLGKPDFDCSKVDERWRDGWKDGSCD
# Cardio protect – protects H9c2 cardiomyocytes from peroxide injury; H2O2 injury protection, ATPLite, 2 h; protection from H2O2 cell death, % at 20 µM; 0.63% of 360,000 active;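 active means compounds giving at least 50% protection of heart cells from peroxide-induced death in the single-dose screen, raw or plate-pattern-corrected value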
# PfM18AAP inh – blocks P. falciparum M18 aspartyl aminopeptidase; recombinant PfM18AAP, H-Glu-NHMec fluorogenic cleavage; inhibition, % at 7.35 µM; 1.2% of 290,000 active;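 active means inhibition above the campaign mean inhibition over all tested compounds plus 3 SD, cut at about 28% in these data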
# Numbers stand for hits; – = inactive; ? = inconclusive; · = not tested or not shown.
SMILES,PfG6PD inh,PHOSPHO1 inh,ALR H2O2 inh,Cardio protect,PfM18AAP inh
CCCCn1nnnc1NCc1ccc(C)cc1,–,–,–,–,–
COc1ccc(-n2nc(C(=O)NCC(=O)Nc3cc(OC)c(OC)c(OC)c3)c3ccccc3c2=O)cc1Cl,–,–,–,58,–
CC(C)NC(=S)N/N=C/c1ccccc1[N+](=O)[O-],–,–,–,–,–
COc1ccc(CNC(=O)C2=CC(c3ccc(OC)cc3)=NS(=O)(=O)N2C)cc1,–,–,–,–,–
O=C(CC1C(=O)NCCN1Cc1ccccc1)NC1CCCCC1 (configuration not stated),–,·,·,–,·
COc1ccc(NS(=O)(=O)c2cccc(C(=O)NN=C(C)c3ccco3)c2)cc1,–,·,·,–,·
Cc1ccc(S(=O)(=O)Nc2ccc(Nc3nccn4c(-c5cccc(OC(F)(F)F)c5)cnc34)cc2)cc1,·,·,·,–,·
CCOC(=O)c1ccc(Cl)c(NC(=O)c2ccc(-c3ccccc3)cc2)c1,–,66,–,–,–
CN(C)c1ccc(-c2n[nH]c(=S)n2-c2ccccc2)cc1,–,–,94.9,–,–
CN(C)C(=O)CCc1ccc2c3c([nH]c2c1)[C@]1(CCC2CCCC2)[C@@H](C(=O)N2CCOCC2)C[C@H](CC(=O)NCCC2=CCCCC2)C(=O)N1CC3,–,·,·,–,·
CCc1cc(/C(Cc2ccc3ccccc3n2)=N\O)c(O)cc1O,–,–,–,–,–
COc1ccc(-c2nc(N)n(C(=O)c3ccccc3)n2)cc1,–,–,·,–,–
COCCOC(=O)C1=C(C)NC(SCC(=O)NC(C)(C)C)=C(C#N)C1c1ccco1 (configuration not stated),–,–,·,–,–
N#CC1=C(SCC(=O)Nc2ccc(C(=O)O)cc2)NC(=O)CC1c1ccco1 (configuration not stated),–,–,98,–,–
COc1cc(/C=C2/SC(=Nc3ccc(O)cc3)NC2=O)cc(OC)c1O,–,–,–,–,33
O=C1NN(c2ccccc2)C(=O)/C1=C\c1ccccc1OCC(=O)N1CCOCC1,–,–,99.0,–,–
CCOc1cccc(-c2nc3c(s2)CCc2onc(-c4cccc([N+](=O)[O-])c4)c2-3)c1,–,·,·,–,·
COc1cc2c(cc1OC)C(COc1ccc(F)cc1)N(C(=O)c1ccco1)CC2 (configuration not stated),–,–,–,–,–
O=C(CCC(=O)N1CCCC1)N1CCCC1,–,–,–,–,–
CCOc1ccccc1NC(=S)N1CCN(c2ccccc2)CC1,–,–,98.5,–,–
OC(CN1CCCCC1)CN(c1ccccc1)c1ccccc1 (configuration not stated),–,–,98,–,–
Cc1ccccc1-c1cc2nc(NCCc3ccncc3)n(C)c(=O)c2s1,·,·,·,–,·
COc1ccc(N2C(=O)CC(Sc3nnc(-c4ccccc4)o3)C2=O)cc1 (configuration not stated),–,–,–,–,–
Cc1ccc(C(=O)Nc2nc(-c3ccccn3)cs2)cc1S(=O)(=O)N1CCOCC1,–,·,–,73,·
CCOC(=O)C1=C(CC)Nc2ccccc2N=C1NC(=O)c1ccc(S(=O)(=O)N(C)C)cc1,–,–,–,81.2,–
SMILES,PfG6PD inh,PHOSPHO1 inh,ALR H2O2 inh,Cardio protect,PfM18AAP inh
Cn1nnnc1SCC(=O)NCc1ccc2c(c1)OCO2,–,–,–,–,–
N#CCCn1cc(/C=C2\NC(=S)N(c3ccccc3)C2=O)c(-c2ccc(-c3ccccc3)cc2)n1,–,–,–,–,–
CN(CC1CCCO1)S(=O)(=O)c1ccc(C(=O)Nc2nc(-c3ccccn3)cs2)cc1 (configuration not stated),–,–,–,90,–
CC(C)(C)c1ccc(N2C(=O)CSC2c2cccnc2)cc1 (configuration not stated),–,–,·,–,–
COc1ccc(C(=O)n2nc(C)cc2C)cc1Br,–,–,–,–,–
O=C(Cc1cccs1)NNC(=S)NCc1ccc(Cl)cc1,–,100,–,–,–
Cc1ccccc1N(C)S(=O)(=O)c1nnc(NC(=O)c2ccccc2F)s1,–,64,–,–,–
O=C(CSc1nc2ccccc2[nH]1)c1ccc(Cl)s1,–,102.7,·,–,–
CCOC(=O)C(CSCC(=O)c1ccc(Br)cc1)NC(=O)OC(C)(C)C (configuration not stated),·,–,98.5,·,–
COc1ccccc1NS(=O)(=O)c1ccc2[nH]c(=O)[nH]c2c1,–,–,–,–,–
CC1(C(=O)Nc2cccc3cccnc23)CCN1C(=O)Cc1ccc(Cl)cc1Cl (configuration not stated),·,·,·,–,·
COC(=O)C(N)Cc1ccc(Cl)cc1 (configuration not stated),–,·,–,–,·
CCOc1ccc(N(C)S(=O)(=O)c2c[nH]c(C(=O)OC)c2)cc1,–,64.9,–,–,–
COc1cccc(N2CCN(c3ccc4nnc(CCC(=O)N5CCC(C)CC5)n4n3)CC2)c1,–,–,99,–,–
CCCC(C)c1nnc(NC(=O)CCS(=O)(=O)Cc2ccccc2)s1 (configuration not stated),–,–,–,–,29
COc1ccc(Cn2c(=O)[nH]c3cc(C(=O)N4CCN(c5ccc(C(C)=O)cc5)CC4)ccc3c2=O)cc1,–,–,–,–,–
CN(C)S(=O)(=O)c1cccc(-c2cn3cccnc3n2)c1,–,–,99,–,–
COCCCNc1nc(-c2ccc(Cl)cc2)nc2ccccc12,–,–,–,–,–
O=C(CC1(CC2=NS(=O)(=O)c3ccccc3N2)CCCC1)NCCc1ccccc1,–,–,–,–,–
c1ccc(Nc2cccc(Nc3ccccc3)n2)cc1,–,–,98.7,–,–
C=CCn1c(SCC(=O)NCC)nc2sc3c(c2c1=O)CCC3,–,–,–,–,–
CCCC(=O)Nc1nc2ccc(NC(=O)c3ccc(Br)o3)cc2s1,–,–,–,72.6,–
C[C@@H]1CN([C@H](C)CO)C(=O)CCCn2nncc2CO[C@H]1CN(C)S(=O)(=O)c1ccc(C#N)cc1,–,·,·,–,·
COc1ccc(N2C(=O)CSC2c2ccncc2)cc1 (configuration not stated),–,–,99.2,–,–
Oc1c(C(Nc2cccc(C(F)(F)F)c2)c2cccnc2)ccc2cccnc12 (configuration not stated),–,–,–,58.9,–
SMILES,PfG6PD inh,PHOSPHO1 inh,ALR H2O2 inh,Cardio protect,PfM18AAP inh
CCC1CCCCN1S(=O)(=O)c1ccc(C(=O)Nc2nnc(C3=COCCO3)o2)cc1 (configuration not stated),–,–,95,–,–
Cc1[nH]c2ccccc2c1-c1csc(NC(=O)CSCCO)n1,–,–,99.3,–,–
COc1cc(NC(=O)c2cc(C)no2)cc(OC)c1OC,–,–,–,–,–
O=c1[nH]c2ccccc2nc1Cc1ccc([N+](=O)[O-])cc1,–,–,95,–,–
S=C1SCN(Cc2ccco2)CN1Cc1ccco1,–,–,–,–,–
COCCNc1nc(=S)[nH]c2cc(OC)c(OC)cc12,–,68,–,–,–
N#Cc1ccc(C(=O)N2CCN(C(=O)C3CCCO3)CC2)cc1 (configuration not stated),–,·,·,–,·
CCN(CC)c1ccc(C(=O)Nc2cccc(F)c2)cc1,–,–,–,–,–
c1ccc2nc(N3CCCC3)c(N3CCCC3)nc2c1,–,–,99,–,–
O=C(NC1CC1)c1cc(-c2ccccn2)nc2ccccc12,–,–,–,–,–
COCCn1cnnc1SCC(=O)c1ccc(S(=O)(=O)N2CCCC2)cc1,–,–,87,–,–
COc1ccc(N2CCN(C(=O)CSc3ncccc3-c3nc4ccccc4[nH]3)CC2)cc1,–,94,–,–,–
O=C(Nc1nnc(-c2ccc3c(c2)CCCC3)o1)c1ccccc1Cl,–,–,–,–,–
O=C(Nc1cccc(N2C(=O)C=CC2=O)c1)c1cccs1,·,·,·,–,·
